The subject of the assay is U-2932. As to the kind of experiment: growth inhibition by drug alone (1 - RLU/untreated control) (fraction); higher = stronger inhibition. The note with it: 177Lu-lilotomab satetraxetan 0 ug/ml. How it is done:
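U-2932 ABC-DLBCL cells were pretreated or not for 18 h with 1 ug/ml 177Lu-lilotomab satetraxetan (600 MBq/mg), washed and seeded (3000 cells/well) on 384-well plates pre-printed with the Selleck Cambridge Cancer Compound library. Viability was read by RealTime-Glo luminescence on days 3-6 after seeding. Effect = 1 - RLU/mean RLU of the 48 untreated no-drug control wells per plate; Bliss score = (M-E)/(1-Fa), with E the expected Bliss-additive effect.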

Counter-ions that a name gives are not always drawn.

Regarding `CC(=O)O[C@@]12CO[C@@H]1C[C@H](O)[C@@]1(C)C(=O)[C@H](O)C3=C(C)[C@@H](OC(=O)[C@H](O)[C@@H](NC(=O)OC(C)(C)C)c4ccccc4)C[C@@](O)([C@@H](OC(=O)c4ccccc4)[C@H]21)C3(C)C` [Docetaxel (Taxotere)], the “growth inhibition by drug alone” value (10 nM, time (day): 3) worked out at 0.953; the “growth inhibition by drug alone” value (10 nM, time (day): 4) came out at 0.965; the “growth inhibition by drug alone” value (10 nM, time (day): 5) is 0.974; the “growth inhibition by drug alone” value (10 nM, time (day): 6) came to 0.978; the “growth inhibition by drug alone” value (1000 nM, time (day): 3) is 0.964; the “growth inhibition by drug alone” value (1000 nM, time (day): 4) amounted to 0.972. Besides, the “growth inhibition by drug alone” value by setting is: (1000 nM, time (day): 5) 0.977; (1000 nM, time (day): 6) 0.98.
Turning to `Cc1csc(-c2nnc(Nc3ccc(Oc4ncccc4-c4ccnc(N)n4)cc3)c3ccccc23)c1`, the “growth inhibition by drug alone” value runs as follows: (10 nM, time (day): 3) 0.0562; (10 nM, time (day): 4) -0.00651; (10 nM, time (day): 5) 0.0489; (10 nM, time (day): 6) 0.269; (1000 nM, time (day): 3) 0.102; (1000 nM, time (day): 4) 0.112. Also, the “growth inhibition by drug alone” value by setting is: (1000 nM, time (day): 5) 0.103; (1000 nM, time (day): 6) 0.252.
Regarding `Cc1nnc(C(C)C)n1C1C[C@H]2CC[C@@H](C1)N2CC[C@H](NC(=O)C1CCC(F)(F)CC1)c1ccccc1` (stereo in doubt) [Maraviroc], the “growth inhibition by drug alone” value is 0.125 (10 nM, time (day): 3); 0.118 (10 nM, time (day): 4); 0.0854 (10 nM, time (day): 5); -0.0157 (10 nM, time (day): 6); 0.0827 (1000 nM, time (day): 3); 0.0764 (1000 nM, time (day): 4). The “growth inhibition by drug alone” value was -0.0104 (1000 nM, time (day): 5) and -0.122 (1000 nM, time (day): 6).
On to `COC1=CC(c2cc3ccccc3[nH]2)=N/C1=C\c1[nH]c(C)cc1C` [Obatoclax mesylate (GX15-070)], for which the “growth inhibition by drug alone” value by setting is: (10 nM, time (day): 3) 0.114; (10 nM, time (day): 4) 0.0688; (10 nM, time (day): 5) -0.0597; (10 nM, time (day): 6) -0.127; (1000 nM, time (day): 3) 0.123; (1000 nM, time (day): 4) 0.0924. For the same compound, the “growth inhibition by drug alone” value runs as follows: (1000 nM, time (day): 5) 0.0457; (1000 nM, time (day): 6) -0.0101.
`CC(C)C[C@H](NC(=O)[C@@H](O)[C@H](N)Cc1ccccc1)C(=O)O` [Ubenimex (Bestatin)]: the “growth inhibition by drug alone” value is, setting by setting: (10 nM, time (day): 3) 0.0863; (10 nM, time (day): 4) 0.0556; (10 nM, time (day): 5) -0.0551; (10 nM, time (day): 6) -0.108; (1000 nM, time (day): 3) -0.043; (1000 nM, time (day): 4) -0.0237. The “growth inhibition by drug alone” value by setting is: (1000 nM, time (day): 5) -0.0577; (1000 nM, time (day): 6) -0.0906.

The values are drawn from the supplement of paper PMC6897291.
